Structures are written as SMILES. Fewer than 10 of roughly 96,000 compounds were called active. A selection follows. Values without a mark were called inactive.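 The calls were made as follows: active = activation factor of at least 2 at 5 µM in the primary screen; inactive = the rest.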

The record followed here is PubChem BioAssay AID1025 (Sanford-Burnham Center for Chemical Genomics, 2008).

Chain of Cytochrome P450 2C19 (Homo sapiens) (P33261 whole entry, looked up): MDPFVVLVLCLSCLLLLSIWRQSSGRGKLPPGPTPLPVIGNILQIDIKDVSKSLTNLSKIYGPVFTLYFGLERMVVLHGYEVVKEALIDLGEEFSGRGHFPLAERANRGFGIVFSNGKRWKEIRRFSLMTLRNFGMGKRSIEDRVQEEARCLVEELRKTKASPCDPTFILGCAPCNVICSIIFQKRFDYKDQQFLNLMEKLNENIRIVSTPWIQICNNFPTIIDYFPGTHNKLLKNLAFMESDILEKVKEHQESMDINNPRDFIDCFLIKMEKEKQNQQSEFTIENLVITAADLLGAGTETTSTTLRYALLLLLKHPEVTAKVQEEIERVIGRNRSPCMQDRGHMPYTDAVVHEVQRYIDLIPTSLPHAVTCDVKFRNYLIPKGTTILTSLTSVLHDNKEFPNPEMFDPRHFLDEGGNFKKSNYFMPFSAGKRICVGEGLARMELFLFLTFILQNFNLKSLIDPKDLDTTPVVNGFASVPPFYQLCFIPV

This test addresses Cytochrome P450 2C19 (Homo sapiens) (UniProt P33261). The experiment in a line: human CYP2C19 activators, primary screen, biochemical, luminescence (AID 1025).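 Also: 0 = wells with 2.5 mM tranylcypromine and 1 = vehicle-only wells.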 To be noted: recombinant CYP2C19, luciferin-H EGE luminescence; at 5 µM; active compounds read high; 0 = fully inhibited enzyme, 1 = untreated enzyme.
Consider `CCCCNC(=O)CSc1nc2ccc(NC(=O)CSc3nnc(COc4ccccc4C)n3C)cc2s1`, for which the activation factor is 0.8.

On to `CSc1nc2ccccc2cc1/C=C(\C#N)c1ccc(Cl)cc1Cl`, for which the activation factor was 0.9.

Consider `Cc1nnc(SCC(=O)Nc2ncc3c(n2)CC(C)(C)CC3=O)s1`, for which the activation factor is 1.

Regarding `O=C(Nc1ccc2c(c1)OCCO2)C(c1ccc(F)cc1)N1CCCCC1` (configuration not stated), the activation factor is 0.4.

As for `COc1cc(C2C(C(=O)OCCC#N)=C(C)NC3=C2S(=O)(=O)c2ccccc23)cc(OC)c1OC` (configuration not stated), the activation factor is 0.8.

In the case of `CCCCN1C(=O)CC(N2CCOCC2)C1=O` (configuration not stated), the activation factor is 1.

On to `O=c1c2ccccc2nc2n1C1(CCCCC1)Cc1ccccc1-2`, for which the activation factor was 0.3.

With `Cc1ccc(OCc2nnc(NC(=O)OCC(C)C)s2)cc1`, the activation factor was 0.9.

With `Cc1csc(=NC(=O)c2ccccc2)n1CCO`, the activation factor was 0.5.

`CSC1=N/C(=C\c2ccc3c(c2)OCO3)C(=O)S1`: the activation factor is 1.

For the molecule `CC(C)(C)c1cc2cccnc2n1Cc1cccc(F)c1`, the activation factor is 0.9.

Take `CCNC(=S)Nc1cccc(Cl)c1C`: the activation factor is 0.5.

As for `CN1CCN(c2ccc([N+](=O)[O-])c(Sc3nc4ccccc4[nH]3)c2)CC1`, the activation factor is 0.7.

As for `CC/C(C)=N/Nc1nc2sc3c(c2c(=O)[nH]1)CC(C)(C)OC3`, the activation factor was 0.6.

For the molecule `CCC(=O)Nc1ccc(C(=O)Nc2cccc(OC)c2)cc1`, the activation factor was 1.

Consider `C=CCn1c(SCC(=O)c2c(N)n(C)c(=O)n(C)c2=O)nc2sc(CC)cc2c1=O`, for which the activation factor is 1.

With `COc1ccc(-c2nc3ccccc3n2CCC(C)C)cc1OC`, the activation factor is 0.4.

Regarding `CC(C)Oc1ccc(C(=O)NC(C)(C)CO)cc1`, the activation factor is 1.

On to `COc1ccc(C(=O)Nc2ncc3c(n2)-c2ccccc2CC3)cc1`, for which the activation factor is 0.9.

As to `O=C(Nc1cccc2ccccc12)c1onc2c1CCCC2`, the activation factor is 0.9.

For `FC(F)(F)c1ccc2nnc(-c3c(Cl)cccc3Cl)n2c1`, the activation factor was 0.7.

Regarding `Cc1cc(C(=O)OCC(=O)Nc2ccc(F)c(F)c2)c(C)o1`, the activation factor was 0.1.

Take `Cc1nnc(SCC(=O)NC(=O)NC2CCCC2)n1N`: the activation factor is 1.

Consider `Cc1ccc(-c2csc(N(Cc3ccco3)C(=O)c3cccs3)n2)cc1`, for which the activation factor was 0.3.

`O=C(c1ccccc1Oc1ccccc1)N1CCN(c2ccc(F)cc2)CC1`: the activation factor was 0.1.

On to `O=C1N=C(N2CCCC2)S/C1=C\c1cccc(Br)c1`, for which the activation factor was 0.4.

As to `Cc1noc(C)c1COC(=O)c1cc2ccccc2cc1O`, the activation factor is 0.1.

Consider `Cc1nnc(OCC(=O)NCCC2=CCCCC2)c2ccccc12`, for which the activation factor is 0.4.

On to `CCOCCCNC(=O)C(NC(=O)CNC(=O)c1ccccc1)c1ccc(C)cc1` (configuration not stated), for which the activation factor is 1.1.

Regarding `Nn1c(SCC(=O)NC2CCCC2)nnc1-c1ccccc1F`, the activation factor was 0.8.

For the molecule `CCN(CC)Cc1csc2ccc(Br)cc12`, the activation factor is 0.9.

Take `CN(C)c1ccc(CNC2C3CC4CC(C3)CC2C4)cc1` (configuration not stated): the activation factor is 0.2.

As for `FC(F)(F)c1cccc(-c2cc3ccccc3nc2N2CCCC2)c1`, the activation factor is 0.8.

Take `COc1ccc2[nH]c(=O)c(CNc3ccc(C)c(C)c3)cc2c1`: the activation factor is 0.8.

Take `Cn1nc(C(F)(F)F)c(C(=O)Nc2cccc(C(F)(F)F)c2)c1SCc1ccc(Cl)cc1`: the activation factor is 0.1.

`Cc1ccc(/C=N\n2c(-c3ccccc3)n[nH]c2=S)s1`: the activation factor is 1.

With `CCCCCCOc1ccc(OC(=O)c2cccnc2)cc1`, the activation factor is 0.8.

Regarding `O=S(=O)(c1cnccc1N1CCN(/N=C/c2ccc(Br)cc2)CC1)N1CCCCC1`, the activation factor is 1.1.

For `CCC(C)NC(=O)c1c(N)n(/N=C/c2cccs2)c2nc3ccccc3nc12` (configuration not stated), the activation factor is 0.9.

For the molecule `Cc1ccc(C(=O)N2CCN(C(=O)N3CCOCC3)CC2)cc1`, the activation factor was 0.9.

In the case of `Cc1cccc(NC(=O)/C(=C\c2ccco2)NC(=O)c2ccccc2)c1`, the activation factor was 0.9.

Consider `CC(C)Oc1ccc(CCc2n[nH]c(=S)n2Cc2ccccc2)cc1`, for which the activation factor was 0.8.

For `CCOC(=O)/C(=C\c1ccc([N+](=O)[O-])cc1)C(=O)c1cc(C(C)=O)c(Nc2ccccc2)s1`, the activation factor is 0.4.

In the case of `CCOc1cccc(SCc2noc(C(=O)NC(C)C)c2C(=O)O)c1`, the activation factor was 0.9.

`Cc1cccc(C(=O)NCCCN2CCCC2=O)c1`: the activation factor was 0.8.

Regarding `COc1ccc(C(=O)NNC(=O)c2cnccn2)cc1[N+](=O)[O-]`, the activation factor was 0.9.

As to `Cc1cc(=O)[nH]c(SCc2cccc(F)c2)n1`, the activation factor was 0.9.

`COc1ccc(NC(=O)/C(Cl)=C(/Cl)S(=O)Cc2ccc(C)cc2)cn1` (configuration not stated): the activation factor was 0.7.

Regarding `COc1ccc(/C=C2\CCCC3C2=NN(C(=O)c2scnc2C)C3c2ccc(OC)cc2)cc1` (configuration not stated), the activation factor was 0.7.

In the case of `Cc1ccccc1-n1nc(C)c2cc(C(=O)NC3CC3)sc21`, the activation factor is 0.4.

Regarding `Cc1onc(-c2c(Cl)cccc2Cl)c1C(=O)c1c[nH]c(C(=O)NC2CC2)c1`, the activation factor was 1.

Turning to `Cc1cccc(C(=O)Nc2ccc(C(=O)/C=C/c3cccs3)cc2)c1`, the activation factor is 1.

For the molecule `CCOc1ccc(S(=O)(=O)NCCSc2ccccc2)cc1`, the activation factor is 0.

Consider `CN(C)S(=O)(=O)c1ccc(N2CCCC2)c(C(=O)NCc2ccccc2)c1`, for which the activation factor was 0.4.

In the case of `COc1ccc(C(=O)Nc2nc(-c3ccc(OC)cc3)c(-c3ccc([N+](=O)[O-])cc3)s2)cc1`, the activation factor was 0.9.

With `Cc1nn(Cc2ccccc2Cl)c(C)c1NC(=O)Cn1nc([N+](=O)[O-])c(Cl)c1C`, the activation factor is 1.

Consider `COC(=O)Nc1sc2nc(C)cc(C)c2c1-n1cccc1`, for which the activation factor is 0.8.

Take `CCCc1nnc(NC(=O)c2cccs2)s1`: the activation factor is 0.9.

As to `O=C1Nc2ccc(Br)cc2/C1=N/N=C/C1=C(N2CCOCC2)C(=C\c2ccccc2)/CC1`, the activation factor is 1.

As for `O=C(N/N=C\c1cccc(Br)c1)c1ccccc1-n1cccc1`, the activation factor was 0.3.

Turning to `CC(=O)N1Cc2ccccc2CC1C(=O)O` (configuration not stated), the activation factor was 1.2.

Take `O=C(c1cccc(N2CCCC2=O)c1)N1CCOCC1`: the activation factor was 1.1.

Regarding `Cc1nn(CCOc2ccccc2)c(=O)n1-c1ccccc1F`, the activation factor was 0.5.

In the case of `O=C(NCc1ccccc1)[C@@H]1CSC2c3ccccc3C(=O)N21` (some centres not stated), the activation factor was 0.2.

For `N=c1ccn(CC(=O)NC(N)=O)c2ccccc12`, the activation factor is 1.1.

Consider `CCC(=O)c1c[nH]c(C(=O)NCC2CCCO2)c1` (configuration not stated), for which the activation factor is 1.

For the molecule `COc1ccc(Nc2nc(Cl)nc(NCc3ccco3)n2)cc1`, the activation factor is 1.

As for `CN(C)/C=C/C(=O)c1ccccc1F`, the activation factor was 1.1.

With `C=CCn1c(Cn2nnc3ccccc32)nnc1SCC(=O)N/N=C/c1cc(Br)cc(OC)c1O`, the activation factor was 0.8.

In the case of `COC(=O)CCSc1cc([N+](=O)[O-])cc2c1c(C1OCCS1)nn2-c1ccccc1` (configuration not stated), the activation factor is 0.9.

For the molecule `NC(=O)c1nsc(C(=O)N(CC(=O)NCc2ccc(F)cc2)Cc2ccco2)c1N`, the activation factor was 0.8.

As to `CCNC(=O)NC(=O)C(C)OC(=O)c1cc(S(=O)(=O)N2CCCCCC2)ccc1OC` (configuration not stated), the activation factor is 0.3.

Regarding `CCOC(=O)c1c(-c2ccccc2)csc1NC(=S)NC(=O)c1ccccc1`, the activation factor was 1.1.

As for `CCCNC(=O)c1ccccc1NC(=O)CSCc1ccc(OC)cc1`, the activation factor was 0.5.

`CC(C)NC(=O)C(=O)N/N=C/c1ccco1`: the activation factor is 1.1.

For `CC(C)CCNC(=O)CC1C(=O)N(Cc2ccccc2)C(C)c2nc3ccccc3n21` (configuration not stated), the activation factor was 0.1.

As for `CCCCc1nc(NCCN)c(C#N)c2c1CSC(C)(C)C2`, the activation factor was 0.7.

In the case of `Cc1ccc(S(=O)(=O)NCC(C)NS(C)(=O)=O)cc1` (configuration not stated), the activation factor is 0.8.

As for `O=C(Nc1ccc(Sc2ccc(Br)cc2)cc1)c1ccco1`, the activation factor was 0.9.

As for `CCCn1nnnc1NC(=O)COc1ccc(Cl)cc1C`, the activation factor is 0.3.

For `Cc1ccc(N(CC(=O)Nc2cccc(N(C)S(C)(=O)=O)c2)S(C)(=O)=O)cc1`, the activation factor was 1.

In the case of `O=C(NCCCCCCNC(=O)NCc1ccco1)NCc1ccco1`, the activation factor is 1.1.

For the molecule `CCCCNC(=O)CCn1c(=S)[nH]c2cc3c(cc2c1=O)OCO3`, the activation factor is 0.6.

As for `CCC(=O)OCc1c(C(F)(F)F)nn(C)c1Oc1cccc(C(F)(F)F)c1`, the activation factor was 0.4.

`COc1ccc(N(CC(=O)N/N=C/c2cccs2)S(=O)(=O)c2ccc(OC)c(OC)c2)cc1`: the activation factor was 0.

Turning to `CCc1c(C)sc(NC(=O)c2cccs2)c1C(N)=O`, the activation factor was 0.2.

Consider `Cc1nnc(NCCO)c2ccccc12`, for which the activation factor was 0.9.

With `COc1cc(/C=N/NC(=O)Nc2ccccc2)ccc1OCCOc1ccccc1C`, the activation factor is 1.

With `Cc1[nH]nc(-c2ccc(OCc3cnn(-c4ccccc4)c3)cc2O)c1Oc1ccc(Cl)cc1`, the activation factor was 0.8.

For the molecule `COc1ccc2c(c1)SC(C)CC2=O` (configuration not stated), the activation factor is 0.2.

`COC(=O)Nc1ccc(S(=O)(=O)N2CCN(CCN3C(=O)C4C5C=CC(C5)C4C3=O)CC2)cc1` (configuration not stated): the activation factor is 0.9.

As for `Cc1ccc(O)c(CNc2nc3ccccc3n2C)c1`, the activation factor was 0.6.

As to `CSc1ccc(CCNC(=O)C2CCN(c3nnc(-n4cccc4)s3)CC2)cc1`, the activation factor is 0.7.

In the case of `O=C(CCc1ccc(S(=O)(=O)NC2CCCCC2)cc1)NCc1ccccc1`, the activation factor was 0.4.

On to `O=c1[nH]c2c(c(=O)n1Cc1ccccc1)CCC2`, for which the activation factor is 1.

For `Cc1ccc2nc(/C(C#N)=C\c3ccc(OC(=O)c4cccs4)cc3)[nH]c2c1`, the activation factor is 0.5.

As for `O=C(/C=C/c1ccccc1)c1ccoc1`, the activation factor is 0.7.

In the case of `CN1C2CCC1/C(=C\c1ccccc1Cl)C(=O)/C2=C\c1ccccc1Cl`, the activation factor was 1.1.

Regarding `CC(N=Cc1nc(-c2ccccc2)oc1O)c1ccccc1` (configuration not stated), the activation factor is 0.3.

Turning to `O=C(NCN1CCN(CCO)CC1)c1cnccn1`, the activation factor was 1.1.

For the molecule `CC(Oc1ccc(Cl)cc1Cl)C(=O)/C=C/N(C)C` (configuration not stated), the activation factor was 0.4.

In the case of `CN(C)/C=C(\C#N)C(=O)c1cccnc1Oc1cccc(F)c1`, the activation factor was 0.6.
